Compounds without any hit were thinned out: in the full panel of roughly 79,000, 15% have a hit. Unmarked numbers belong to inactive results. Calls of active or inactive are those of the source. Rule as the data show it: active = growth inhibition above about 70%; inactive = the rest.

Here are results for ten compounds from PubChem BioAssay (NCI).

Experiment [1] in a line: NCI Yeast Anticancer Drug Screen. Data for the rad50 strain (AID 155).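 Also: 0% = growth of vehicle-only cultures of the same strain.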 The settings on record: S. cerevisiae rad50 strain growth inhibition, hits give high values. A digest of the protocol: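 Inhibition values express reduced yeast growth in compound-treated cultures relative to vehicle-treated controls.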
Experiment [2] is described as follows: NCI Yeast Anticancer Drug Screen. Data for the mec2-1 strain (AID 157). The following applies: S. cerevisiae mec2-1 strain, hits give high values. In short, it runs like this: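 Growth inhibition is read against vehicle-treated controls after compound exposure of the mec2-1 yeast strain, which is defective in DNA damage repair or cell cycle control.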
The nature of experiment [3]: NCI Yeast Anticancer Drug Screen. Data for the sgs1 mgt1 strain (AID 161).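 Also: 0% = growth of cultures given vehicle only.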 The settings on record: S. cerevisiae sgs1 mgt1 strain, hits give high values. A digest of the protocol: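 Percent growth inhibition was derived by comparing compound-exposed mutant yeast with vehicle-exposed cultures. The strain carries alterations in DNA damage repair.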
The nature of experiment [4]: NCI Yeast Anticancer Drug Screen. Data for the cln2 rad14 strain (AID 165).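 Also: 0% = growth equal to vehicle treated cultures.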 The settings on record: S. cerevisiae cln2 rad14 strain, hits give high values. A digest of the protocol:
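Growth inhibition, relative to vehicle-treated controls, is the read-out. The test organism is a yeast strain with defined genetic alterations, cln2 rad14.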

The nature of experiment [5]: NCI Yeast Anticancer Drug Screen. Data for the bub3 strain (AID 167). The settings on record: S. cerevisiae bub3 mutant strain, hits give high values. In short, it runs like this:
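Steps: expose the mutant yeast strain to compound; grow alongside vehicle-treated cultures; measure growth; express inhibition against the vehicle cultures.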

Experiment [6] can be described thus: NCI Yeast Anticancer Drug Screen. Data for the mlh1 rad18 strain (AID 175). The following applies: S. cerevisiae mlh1 rad18 strain growth inhibition, hits give high values. A digest of the protocol: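 Cells of a genetically altered yeast strain, deficient in DNA damage repair, were treated with compound. Their growth was then compared with that of vehicle-treated cultures to give inhibition.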

Setting [7] is: at 5.0 µM (retest, dose inferred, filed as 0.5).
Setting [8] is: at 50.0 µM (retest, dose inferred, filed as 5.0).

`CCC(C)OC(=S)S` (stereo not given): the growth inhibition is 4% in experiment [1] (setting [7]); 36% in experiment [1] (setting [8]); 42.9% in experiment [1] (at 50.0 µM); 8% in experiment [2] (setting [7]); 44% in experiment [2] (setting [8]); 33.8% in experiment [2] (at 50.0 µM). In addition, the growth inhibition is -7% in experiment [3] (setting [7]); 26% in experiment [3] (setting [8]); 74.2% (active) in experiment [3] (at 50.0 µM); 1% in experiment [4] (setting [7]); -4% in experiment [4] (setting [8]); -20.8% in experiment [4] (at 50.0 µM). Also, the growth inhibition is 3% in experiment [5] (setting [7]); 59% in experiment [5] (setting [8]); 90.7% (active) in experiment [5] (at 50.0 µM); 15% in experiment [6] (setting [7]); 57% in experiment [6] (setting [8]); 85% (active) in experiment [6] (at 50.0 µM).

On to `Cc1ccc(-c2n[nH]c(=O)n2/N=C\c2ccccc2)cc1`, for which the growth inhibition in experiment [1] (setting [7]) was 21%; in experiment [1] (setting [8]) it was 38%; in experiment [1] (at 50.0 µM), 40.9%; in experiment [2] (setting [7]), 18%; in experiment [2] (setting [8]), 25%; in experiment [2] (at 50.0 µM), 21.9%. For the same compound, the growth inhibition in experiment [3] (setting [7]) is 28%; in experiment [3] (setting [8]), 39%; in experiment [3] (at 50.0 µM), 50.1%; in experiment [4] (setting [7]), 12%; in experiment [4] (setting [8]), 31%; in experiment [4] (at 50.0 µM) it was 15.2%. The growth inhibition in experiment [5] (setting [7]) is 4%; in experiment [5] (setting [8]), 23%; in experiment [5] (at 50.0 µM), 23%; in experiment [6] (setting [7]) it was 17%; in experiment [6] (setting [8]), 44%; in experiment [6] (at 50.0 µM), 59%.

Take `CC1SC2=NC3=C(c4ccccc4C3=O)C(c3ccc(Cl)cc3)N2C1=O` (stereo not given): the growth inhibition in experiment [1] (setting [7]) was -3%; in experiment [1] (setting [8]) it was 75% (active); in experiment [1] (at 50.0 µM), 58.7%; in experiment [2] (setting [7]) it was -28%; in experiment [2] (setting [8]) it was 81% (active); in experiment [2] (at 50.0 µM), 33.8%. The growth inhibition in experiment [3] (setting [7]) was -6%; in experiment [3] (setting [8]), 69%; in experiment [3] (at 50.0 µM), 73.2% (active); in experiment [4] (setting [7]), 14%; in experiment [4] (setting [8]), 84% (active); in experiment [4] (at 50.0 µM) it was 56.3%. The growth inhibition was -3% in experiment [5] (setting [7]); 88% (active) in experiment [5] (setting [8]); 51.8% in experiment [5] (at 50.0 µM); -17% in experiment [6] (setting [7]); 91% (active) in experiment [6] (setting [8]); 53.4% in experiment [6] (at 50.0 µM).

Regarding `CC(=O)[O-].O=C(N/N=C/c1ccccc1[O-])c1ccccc1.[Zn+2]`, the growth inhibition is -3% in experiment [1] (setting [7]); 61% in experiment [1] (setting [8]); -2.05% in experiment [1] (at 50.0 µM); 6% in experiment [2] (setting [7]); 89% (active) in experiment [2] (setting [8]); 14.6% in experiment [2] (at 50.0 µM). In addition, the growth inhibition is 1% in experiment [3] (setting [7]); 86% (active) in experiment [3] (setting [8]); 55.8% in experiment [3] (at 50.0 µM); -5% in experiment [4] (setting [7]); 32% in experiment [4] (setting [8]); -16.9% in experiment [4] (at 50.0 µM). Besides, the growth inhibition in experiment [5] (setting [7]) was -10%; in experiment [5] (setting [8]) it was 70% (active); in experiment [5] (at 50.0 µM), 0.3%; in experiment [6] (setting [7]), 9%; in experiment [6] (setting [8]) it was 91% (active); in experiment [6] (at 50.0 µM) it was 32%.

Consider `CCCCCN(C(=O)CCl)c1ccccc1`, for which the growth inhibition in experiment [1] (setting [7]) was 2%; in experiment [1] (setting [8]), 36%; in experiment [1] (at 50.0 µM) it was 55.7%; in experiment [2] (setting [7]), -3%; in experiment [2] (setting [8]), 14%; in experiment [2] (at 50.0 µM), 35.2%. Also, the growth inhibition in experiment [3] (setting [7]) is -1%; in experiment [3] (setting [8]), 19%; in experiment [3] (at 50.0 µM), 53.7%; in experiment [4] (setting [7]), 3%; in experiment [4] (setting [8]) it was 5%; in experiment [4] (at 50.0 µM), 13.8%. Besides, the growth inhibition in experiment [5] (setting [7]) was -4%; in experiment [5] (setting [8]), 6%; in experiment [5] (at 50.0 µM), 50.5%; in experiment [6] (setting [7]), -2%; in experiment [6] (setting [8]) it was 24%; in experiment [6] (at 50.0 µM) it was 67.6%.

With `CC1=C(C#N)C(=O)OC1(C)C(CC(=O)c1ccccc1)c1ccccc1` (stereo not given), the growth inhibition in experiment [1] (setting [7]) is 0%; in experiment [1] (setting [8]), 3%; in experiment [1] (at 50.0 µM), -5.3%; in experiment [2] (setting [7]) it was 5%; in experiment [2] (setting [8]), 6%; in experiment [2] (at 50.0 µM), 4.45%. The growth inhibition was 20% in experiment [3] (setting [7]); 16% in experiment [3] (setting [8]); 4.45% in experiment [3] (at 50.0 µM); 3% in experiment [4] (setting [7]); 4% in experiment [4] (setting [8]); 49.8% in experiment [4] (at 50.0 µM). Besides, the growth inhibition is 2% in experiment [5] (setting [7]); 11% in experiment [5] (setting [8]); 11.8% in experiment [5] (at 50.0 µM); 26% in experiment [6] (setting [7]); 23% in experiment [6] (setting [8]); 1.85% in experiment [6] (at 50.0 µM).

Consider `CC(=O)c1cc(I)c(O)c2ncccc12`, for which the growth inhibition is 96% (active) in experiment [1] (setting [7]); 99% (active) in experiment [1] (setting [8]); 90.3% (active) in experiment [1] (at 50.0 µM); 93% (active) in experiment [2] (setting [7]); 99% (active) in experiment [2] (setting [8]); 92.5% (active) in experiment [2] (at 50.0 µM). Also, the growth inhibition is 29% in experiment [3] (setting [7]); 98% (active) in experiment [3] (setting [8]); 93% (active) in experiment [3] (at 50.0 µM); 69% in experiment [4] (setting [7]); 96% (active) in experiment [4] (setting [8]); 88.8% (active) in experiment [4] (at 50.0 µM). Moreover, the growth inhibition in experiment [5] (setting [7]) is 28%; in experiment [5] (setting [8]), 95% (active); in experiment [5] (at 50.0 µM), 89.5% (active); in experiment [6] (setting [7]), 100% (active); in experiment [6] (setting [8]) it was 100% (active); in experiment [6] (at 50.0 µM) it was 87.9% (active).

On to `O=[N+]([O-])c1ccc(CSSCc2ccc([N+](=O)[O-])cc2)cc1`, for which the growth inhibition in experiment [1] (setting [7]) is 5%; in experiment [1] (setting [8]) it was 18%; in experiment [1] (at 50.0 µM) it was 18.5%; in experiment [2] (setting [7]), 9%; in experiment [2] (setting [8]), 39%; in experiment [2] (at 50.0 µM), 16.7%. Moreover, the growth inhibition in experiment [3] (setting [7]) is 21%; in experiment [3] (setting [8]), 49%; in experiment [3] (at 50.0 µM), 41.5%; in experiment [4] (setting [7]), -3%; in experiment [4] (setting [8]), 36%; in experiment [4] (at 50.0 µM) it was -18.2%. Besides, the growth inhibition in experiment [5] (setting [7]) is 26%; in experiment [5] (setting [8]), 66%; in experiment [5] (at 50.0 µM), 72.5% (active); in experiment [6] (setting [7]), 10%; in experiment [6] (setting [8]), 49%; in experiment [6] (at 50.0 µM), 28%.

`Cc1cccc(C)c1O`: the growth inhibition in experiment [1] (setting [7]) was 17%; in experiment [1] (setting [8]) it was 99% (active); in experiment [1] (at 50.0 µM), 99% (active); in experiment [2] (setting [7]), -1%; in experiment [2] (setting [8]) it was 99% (active); in experiment [2] (at 50.0 µM) it was 98.5% (active). The growth inhibition was 0% in experiment [3] (setting [7]); 98% (active) in experiment [3] (setting [8]); 98.8% (active) in experiment [3] (at 50.0 µM); -9% in experiment [4] (setting [7]); 98% (active) in experiment [4] (setting [8]); 97.8% (active) in experiment [4] (at 50.0 µM). The growth inhibition in experiment [5] (setting [7]) is 3%; in experiment [5] (setting [8]), 91% (active); in experiment [5] (at 50.0 µM), 98.5% (active); in experiment [6] (setting [7]) it was 5%; in experiment [6] (setting [8]) it was 99% (active); in experiment [6] (at 50.0 µM), 99.5% (active).

Take `N#C/C(=C\NC(=S)Nc1cc(Cl)ccc1Cl)c1nc2ccccc2s1`: the growth inhibition in experiment [1] (setting [7]) was 21%; in experiment [1] (setting [8]), 25%; in experiment [1] (at 50.0 µM), 34.2%; in experiment [2] (setting [7]), 7%; in experiment [2] (setting [8]) it was 21%; in experiment [2] (at 50.0 µM) it was 15.1%. The growth inhibition was 2% in experiment [3] (setting [7]); 4% in experiment [3] (setting [8]); 10.1% in experiment [3] (at 50.0 µM); 20% in experiment [4] (setting [7]); 29% in experiment [4] (setting [8]); 39.6% in experiment [4] (at 50.0 µM). Further, the growth inhibition was 7% in experiment [5] (setting [7]); 19% in experiment [5] (setting [8]); 37.4% in experiment [5] (at 50.0 µM); 21% in experiment [6] (setting [7]); 12% in experiment [6] (setting [8]); 27.1% in experiment [6] (at 50.0 µM).
